The entries come from a sample that favours hits as a whole.
Pf apPOL block – Pf-apPOL inhibitors, biochemical, fluorescence. Plasmodium falciparum apicoplast DNA polymerase (apPOL). Recombinant Pf-apPOL, molecular beacon fluorescence, 1.5 h. inhibition, % at 10 µM. 210,000 compounds, 0.25% hits. AID 1794808, 2022
mHTT-CaM PPI inh – mutant huntingtin-calmodulin interaction inhibitors – biochemical, AlphaScreen, primary screen; 190,000 compounds, 3.6% hits; AlphaScreen His-mHTT/GST-CaM binding, luminescence; P42858; inhibition, % at 15 µM;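 further: 0% = both proteins with DMSO and 100% = one protein alone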
The depositor's hits bear a star; ! = repeats disagree. No stated cut-off is given here; in the data, active means inhibition above about 50%; inactive means the rest.

Screening CN(C)C=Cc1ccnc(-c2cc(C=CN(C)C)ccn2)c1 returned Pf apPOL block 66*.
Screening COc1ccc(OC)c(C2C3=C(Nc4c2c(=O)n(C)c(=O)n4C)c2ccccc2C3=O)c1 (stereo not drawn) returned Pf apPOL block -6 and mHTT-CaM PPI inh -1.
`Cc1cc(=O)[nH]c(SCC(N)=O)n1` gave mHTT-CaM PPI inh -6.
Screening COc1ccc(/C=C2/C(=O)N(c3cccc(Cl)c3)N=C2C)cc1[N+](=O)[O-] returned Pf apPOL block 0 and mHTT-CaM PPI inh 18.
`CCNC(=O)C(=O)Nc1ccc(Cl)c(C(F)(F)F)c1` gave Pf apPOL block -1 and mHTT-CaM PPI inh -5.
For CNc1nc(C23CC4CC(CC(C4)C2)C3)ns1 the results were Pf apPOL block -8.
`Cc1nc2sc3c(NCCN4CCOCC4)ncnc3c2c2c1CCCC2` gave Pf apPOL block -1 and mHTT-CaM PPI inh 42.
For O=C1c2ccccc2-c2onc3ccc(N4CCOCC4)c1c23 the results were Pf apPOL block -1 and mHTT-CaM PPI inh 17.
`COc1ccc(CNS(=O)(=O)c2ccc3nc(-c4ccccc4)[nH]c3c2)cc1` gave Pf apPOL block 8 and mHTT-CaM PPI inh 4.
Cc1ccc2oc(-c3cc(N)ccc3O)nc2c1 was read as Pf apPOL block -10 and mHTT-CaM PPI inh 34.
`Cc1cccc(-n2nc3c(c2NC(=O)/C=C/c2ccccc2)CSC3)c1C` gave Pf apPOL block 4 and mHTT-CaM PPI inh 94*.
Screening Cc1cccc(-n2nc3c(c2NC(=O)c2ccco2)CSC3)c1C returned Pf apPOL block -7 and mHTT-CaM PPI inh 60*.
Cc1nc2c(C(=O)NCCc3ccccc3Cl)c[nH]n2c(=O)c1Cl was read as Pf apPOL block -15 and mHTT-CaM PPI inh 57*.
Screening CC1(C)CCC(C)(C)c2cc3c(cc21)C(C)(C)CCC3(C)C returned Pf apPOL block -8.
For Cc1ccc(C(=O)N2CCCC(COc3ccc(C(=O)N4CCCC4)cc3)C2)cc1 (stereo not drawn) the results were Pf apPOL block 7 and mHTT-CaM PPI inh 13.
`Cn1c(O)c(C=C2C=Nc3ccccc32)sc1=Nc1ccc(N2CCOCC2)cc1` gave Pf apPOL block -1 and mHTT-CaM PPI inh 21.
COc1cc(C=Nc2ccc(C)cc2O)ccc1O was read as Pf apPOL block -4 and mHTT-CaM PPI inh 77*.
Screening CCOc1ccc(C(=O)N2CCN=C2N2CCN(c3cccc(Cl)c3)CC2)cc1 returned Pf apPOL block 0 and mHTT-CaM PPI inh 100*.
Screening O=C(Nc1ccccc1Cl)c1c(O)c2cccnc2n(-c2cccc(F)c2)c1=O returned Pf apPOL block 2 and mHTT-CaM PPI inh -7.
Screening Oc1cccc(CN2CCN(C/C=C/c3ccccc3)CC2)c1 returned Pf apPOL block -5 and mHTT-CaM PPI inh 2.
Screening Cc1ccc(NC(NC(=O)c2cccs2)C(=O)c2ccccc2)c(C)c1 (stereo not drawn) returned Pf apPOL block -1 and mHTT-CaM PPI inh 18.
Screening O=C1CSC(=O)N1CC(O)COc1ccc(OCC(O)CN2C(=O)CSC2=O)cc1 (stereo not drawn) returned Pf apPOL block 70* and mHTT-CaM PPI inh 1.
For O=[N+]([O-])c1cc([N+](=O)[O-])c2cccnc2c1N1CCOCC1 the results were Pf apPOL block 5 and mHTT-CaM PPI inh 20.
CCOc1ccc2nc(NC(=O)c3cccc(Cl)c3)sc2c1 was read as Pf apPOL block 0 and mHTT-CaM PPI inh -7.
For COc1cc(/C=C(\C#N)c2[nH]nc(N)c2C#N)cc(OC)c1OC the results were Pf apPOL block -3 and mHTT-CaM PPI inh -5.
Screening COc1ccc(OC)c(NC(=O)N2CCc3nc[nH]c3C2)c1 returned Pf apPOL block 0 and mHTT-CaM PPI inh 19.
`Cc1nc2c(C(=O)NC3CC3)cnn2c(C)c1Cc1cccc(Cl)c1` gave Pf apPOL block -8 and mHTT-CaM PPI inh 97*.
Cc1cccc2nc(CSc3ncc(C#N)c(N)n3)cc(=O)n12 was read as Pf apPOL block 5 and mHTT-CaM PPI inh 10.
For CN(C)c1ccc(C(CNC(=O)c2cccc([N+](=O)[O-])c2)N2CCOCC2)cc1 (stereo not drawn) the results were Pf apPOL block -5 and mHTT-CaM PPI inh -7.
CCCN1C(=O)/C(=C\c2nc3ccccc3c(=O)n2-c2ccccc2OC)c2ccccc21 was read as Pf apPOL block 1 and mHTT-CaM PPI inh 56*.
For COc1cc(/C=C2\SC(=O)N(Cc3ccc(F)cc3)C2=O)c(Br)cc1O the results were Pf apPOL block 0 and mHTT-CaM PPI inh 75*.
O=C(NCc1cccnc1)c1cccc(CN2C(=O)CSc3ccccc32)c1 was read as Pf apPOL block 3 and mHTT-CaM PPI inh 92*.
For N=C1NC(=O)/C(=C/c2ccc(Cl)cc2Cl)S1 the results were Pf apPOL block 56* and mHTT-CaM PPI inh 7.

Screening data deposited in PubChem by University of Kansas High Throughput Screening Laboratory.
